# In the library only some 5.9% were active in any assay of this set; here they are far more common.
# KB-3-1 tox: kills parental KB-3-1 adenocarcinoma cells | KB-3-1 viability, CellTiter-Glo ATP luminescence, 72 h | Potency, µM (titrated, usually from 46.1 µM), actives largely listed as cytotoxic | 400,000 tested, 1.4% active; note: % is set by controls: 0 for no effect and ±100 for the full control effect; nearly all actives have a fitted effect of over 60% in size
#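 Multi-concentration cytotoxicity screen in KB-3-1 cells grown in DMEM lacking phenol red with 10% FBS. After 72 h at 37 °C with compound, ATP-dependent luminescence was recorded.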
# KB-V1 cytotox: KB-V1 MDR subline cytotoxicity; KB-V1 MDR cells viability, CellTiter-Glo, 72 h; Potency, µM (titrated, usually from 46.1 µM), usual class: cytotoxic; AID 1347076; 400,000 tested, 3.4% active; note: % is set by controls: 0 for no effect and ±100 for the full control effect; nearly all actives have a fitted effect of over 60% in size
#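 KB-V1 MDR subline cells in DMEM (phenol-red free, 10% FBS) exposed to compounds in qHTS concentration series for 72 h at 37 degrees C. Viability read by CellTiter-Glo luminescence; concentration-effect curves fitted after normalization and correction.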
# ATXN2 expr inh: inhibitors of ATXN2 expression; Potency, µM (series often up to 57 µM), inactives show at the top dose activity change, negative = inhibition, actives largely listed as inhibitors; HEK-293 ATXN2-luciferase reporter, luminescence, 24 h; AID 1745845; 360,000 tested, 0.72% active; note: % is set by controls: 0 for no effect and ±100 for the full control effect; nearly all actives have a fitted effect of over 55% in size
#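 qHTS (up to 57 uM final) was run with 24 h compound exposure of reporter cells at 37 °C. Each well was multiplexed: SteadyGlo luminescence measured ATXN2-luciferase expression after a fluorogenic Gly-Phe-AFC viability readout (25 uM final).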
# S2 tox: reduces viability in counter-screen for ATXN expression inhibitors; S2 cells (HEK-293 line with an ATXN2-luciferase reporter) viability, CellTiter-Fluor protease fluorescence, 24 h; Potency, µM (doses to about 56.7 µM), most hits filed as cytotoxic; 400,000 tested, 0.49% active; note: nearly all actives have a fitted effect of over 40% in size
# HepG2 tox-1: HepG2 cytotoxicity, counter-screen for TGF-b inhibitors; HepG2 CAGA-GFP viability, ATP luminescence, 18 h; Potency, µM (titrated, usually from 46.1 µM), inactives show at the top dose activity change, negative = cytotoxicity, actives largely listed as cytotoxic; 410,000 tested, 0.76% active; AID 588856
#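 HepG2 CAGA-GFP cells (1000/well, DMEM with 1% FBS) received compound, then TGF-beta at 500 pg/mL final, and were incubated 18 hours at 37 degrees C. Viability was read by CellTiter-Glo luminescence. Media-only wells were set as complete cell-killing and DMSO as no toxicity.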
# TGFb SMAD3 inh: TGF-b pathway inhibition | HepG2 CAGA-GFP TGF-b/SMAD3 reporter, GFP fluorescence, 18 h; TGF-beta stimulated, 500 pg/mL final | Potency, µM (highest dose often 46.1 µM), without a hit: top-dose activity, negative = inhibition, actives largely listed as inhibitors | 410,000 tested, 1.2% active | AID 588855; note: % is set by controls: 0 for no effect and ±100 for the full control effect; nearly all actives have a fitted effect of over 65% in size
#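 Using HEPG2 CAGA-GFP reporter cells at 1000 cells/well, we pinned test compounds, stimulated with recombinant TGF-beta (500 pg/mL final) and measured total well GFP after 18 h.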
# TGFb confirm: TGF-b pathway inhibition, cherry-pick retest | 1,600 tested, 63% active | Potency, µM (highest dose often 46.1 µM), without a hit: at the top dose activity, negative = inhibition, actives largely listed as inhibitors | shares compounds with TGFb SMAD3 inh | HepG2 CAGA-GFP TGF-b reporter, GFP fluorescence, 18 h; cells stimulated with TGF-beta, 500 pg/mL; note: % is set by controls: 0 for no effect and ±100 for the full control effect; nearly all actives have a fitted effect of over 65% in size
# HepG2 tox-2: HepG2 cytotoxicity, TGF-b inhibitor counterscreen | shares compounds with TGFb SMAD3 inh | HepG2 CAGA-GFP viability, ATP luminescence, 18 h; cells stimulated with TGF-beta, 500 pg/mL | Potency, µM (series often up to 46.1 µM), for the others: at the highest dose activity, negative = cytotoxicity, actives largely listed as inhibitors | 1,600 tested, 27% active; note: % is set by controls: 0 for no effect and ±100 for the full control effect; nearly all actives have a fitted effect of over 70% in size
# TGFb CCL64 inh: TGF-b inhibition, CCL64 orthogonal assay | 1,600 tested, 41% active | AID 720536 | Potency, µM (top dose mostly 46.1 µM), inactives show at the top dose activity, negative = inhibition, actives largely listed as inhibitors | CCL64 CAGA-GFP reporter, TGF-b stimulated, GFP fluorescence, 18 h | shares compounds with TGFb SMAD3 inh; note: nearly all actives have a fitted effect of over 65% in size
# COP TGFb inh: validation of TGF-b inhibitors in HepG2 COP promoter reporter. Potency, µM (doses to about 46.1 µM), inactives show at the highest dose activity, negative = inhibition, hits mostly inhibitors. 1,600 tested, 3% active. HepG2 COP-GFP TGF-b reporter, GFP fluorescence, 18 h; cells stimulated by added recombinant TGF-beta. shares compounds with TGFb SMAD3 inh. AID 720537; note: nearly all actives have a fitted effect of over 70% in size
# Starred values were filed as active, the others as inactive; i = inactive; ? = inconclusive; · = not tested or not shown; ! = repeats disagree. Calls come from the whole dose curve; as a rule, active = well fitted curve in the direction sought with a large enough effect; inconclusive = small, poorly fitted or top-dose-only effect, or another doubt; inactive = no such curve, though single readings can be large; an effect the other way counts as inactive or inconclusive. Potency is the fitted concentration of half-maximal effect.
SMILES,KB-3-1 tox,KB-V1 cytotox,ATXN2 expr inh,S2 tox,HepG2 tox-1,TGFb SMAD3 inh,TGFb confirm,HepG2 tox-2,TGFb CCL64 inh,COP TGFb inh
Cc1ccc(OCCCC(=O)Nc2ccc(Cl)c(S(=O)(=O)N3CCOCC3)c2)cc1,15µM*,7.3µM*,-35%,i,-27%,8.9µM*,?,?,3%,1%
COC(=O)c1c(OCc2ccccn2)cc(=O)n2c1CCN(Cc1ccc3nsnc3c1)CC2,·,·,·,i,·,·,·,·,·,·
Cc1cc2cc(CCNC(=O)c3ccc(S(=O)(=O)N4CCCC4)cc3)c(=O)[nH]c2cc1C,·,·,-5%,i,-3%,?,·,·,·,·
CCOc1ccc(CCN2C(=S)N([C@@H](CC(C)C)CN3CCCC3CN3C(=S)NC[C@@H]3Cc3ccc(O)cc3)C[C@@H]2Cc2ccccc2)cc1 (stereo partly drawn),?,?,-20%,i,-8%,?,?,-16%,?,-3%
CC(=O)c1ccc(N2Cc3ccccc3C2=NC(=O)c2cccs2)cc1,i,?,1%,?,-26%,6%,·,·,·,·
Cc1ccc(C)c(N2CCN(C(=O)c3cc4cc5ccc(C)cc5nc4s3)CC2)c1,i,?,2%,i,1%,-14%,·,·,·,·
COC(=O)c1c(-c2cccc3ccccc23)csc1NC(=O)Cc1ccc(OC)c(OC)c1,?,i,-19%,i,7%,-9%,·,·,·,·
CCCN(CCC)Cc1c(C(=O)N/N=C/C(C)=C\c2ccco2)nnn1-c1nonc1N,i,?,?,·,-15%,7.9µM*,5.2µM*,?,?,26%
CC(C)(C)C(=O)NCCCc1nc2ccccc2n1CCCOc1ccc(Cl)cc1,?,16µM*,-31%,i,-17%,13µM*,12µM*,-14%,?,11%
CCOc1ccc(C2=Nn3c(nnc3-c3ccccc3OC)SC2)cc1,0.012µM*,?,-19%,i,-23%,10µM*,0.23µM*,-8%,0.46µM*,-6%
CSc1ccc(C2CC(=O)Oc3c2c(=O)n(C)c2ccccc32)cc1 (stereo not drawn),i,i,5%,i,3%,3%,·,·,·,·
Cc1ccccc1CS(=O)(=O)c1nnc([C@H](CC(C)C)NC(=O)OC(C)(C)C)o1,?,i,?,?,-90%,5µM*,3.7µM*,?,5.8µM*,?
Cc1ccc(NC(=O)c2nc(S(=O)(=O)Cc3ccccc3C)ncc2Cl)cc1C,?,18µM*,?,?,16µM*,7.1µM*,3.3µM*,10µM*,3.7µM*,?
Nc1nnnn1/N=C/C(Br)=C/c1ccccc1,?,?,25µM*,14µM*,-30%,3.5µM*,?,?,?,34%
Cc1onc(-c2ccccc2Cl)c1C(=O)Nc1sc2c(c1C#N)CCC2,i,?,·,·,-13%,?,·,·,·,·
O=C(c1cccs1)N1CCCc2cc(NS(=O)(=O)c3ccc(F)cc3F)ccc21,i,i,-17%,?,-40%,?,·,·,·,·
O=C(COc1ccccc1F)Nc1ccccc1C(=O)OCc1cc(=O)n2nc(C3CC3)sc2n1,i,i,16%,i,-1%,5%,·,·,·,·
C#CCNC(=O)C[C@@H]1C[C@@]2(C(=O)OCC)CCCC=C2N(Cc2ccc(Cl)cc2Cl)C1=O,i,?,-14%,?,·,·,·,·,·,·
O=C(Nc1ccc(Cl)cc1)Nc1ccccc1C(=O)O,i,i,19%,i,-72%,-26%,·,·,·,·
Cc1cc(C)c2c(N)c3ccccc3nc2n1,i,?,?,·,10%,11µM*,21µM*,18µM*,13µM*,5%
Oc1c(CN2CCCCC2)cc(Br)c2cccnc12,13µM*,?,4µM*,3.5µM*,-46%,2.8µM*,21µM*,?,7.3µM*,19%
CC(=NNC(=S)N1CCCC1)c1ccccn1,?,?,·,?,-22%,?,?,?,?,-14%
NC(=O)CC(NC(=O)c1ccccc1)c1ccc(N2CCC(Cc3ccccc3)CC2)c([N+](=O)[O-])c1 (stereo not drawn),?,?,?,?,-35%,6.3µM*,23µM*,?,?,67%
CCCn1nc2cc(C(=O)NCCc3cccs3)ccc2c1OCC,i,i,49%,i,-12%,?,-26%,-5%,-22%,-11%
CN1CCN(C2=Cc3ccccc3Sc3cc(F)c(F)cc32)CC1,?,i,?,?,-102%,-1%,·,·,·,·
CC(C)(C)c1cc(C(c2cccnc2)N2CCN(CCO)CC2)cc(C(C)(C)C)c1O (stereo not drawn),i,i,?,·,13µM*,7.9µM*,5.2µM*,15µM*,4.6µM*,?
COc1ccc2sc(-c3ccccc3OC)c(-c3ccc(SC)cc3)c2c1,i,i,16%,i,·,·,·,·,·,·
Cc1ccc(-c2nc3sccn3c2Nc2ccc(C)c(C)c2)cc1,i,i,8%,i,-6%,6%,·,·,·,·
CCOc1ccc(CCN2C(=S)N([C@@H](Cc3ccc(O)cc3)CN3CCC[C@@H]3CN3C(=S)NC[C@@H]3Cc3ccccc3)C[C@@H]2Cc2ccc(O)cc2)cc1,?,i,0%,?,-1%,8.9µM*,6.5µM*,?,5.8µM*,44%
